Each structure is given as a SMILES string. Results filed as inconclusive are left out. Where a call stands in place of a potency, no number is given. More than one record can exist for a structure, and the calls need not agree. The source made the active and inactive calls. The call rests on the fitted dose curve.
Potency means the concentration at half of the fitted maximal effect.

A short description of this test: qHTS assay to identify small molecule agonists of the AP-1 signaling pathway - cell viability counter screen (AID 1159525). Further: nearly all actives have a fitted effect of over 55% in size. The conditions noted are these: ME-180 (cervical carcinoma) AP-1-bla cells viability, ATP luminescence, 5 h; series mostly up to 76.8 µM. An excerpt:
National Center for Advancing Translational Sciences [NCATS]
NIH Chemical Genomics Center [NCGC]
U.S. Environmental Protection Agency [EPA]
National Institutes of Environmental Health Sciences [NIEHS]
National Toxicology Program [NTP]
U.S. Food and Drug Administration [FDA]
Activator protein-1 (AP-1), a transcription factor, plays an important role in tumor genesis by regulating genes involved in cell proliferation, differentiation, apoptosis, and angiogenesis. AP-1 activity is induced by a complex network of signaling pathways that involves extracellular signals, such as growth factors. The AP-1 protein complex formed from c-Fos and c-Jun binding to the AP-1 response element results in transcriptional activation of genes containing such elements within their promoter.
Low molecular weight molecules have been discovered and developed to modulate various components of these signaling pathways, for example, MAP kinase inhibitors. However, many points of pathway modulation remain untested due to the lack of chemical probes making this signaling locus of general interest.
Using a beta-lactamase reporter-gene under control of the AP-1 response element, a cell-based assay [CellSensor(TM) AP-1-bla ME-180 developed by Invitrogen Corp.] was used to measure EGF-induced signaling. The Tox21 10K library compounds were measured for their ability to positively modulate the action of EC50 EGF on reporter gene activity. Compounds were screened in a 15-pt titration series in 1536-well format. The cytotoxicity of the Tox21 compound library against this cell line was tested in parallel by measuring the intra cellular ATP content in the same wells.
Tox21 Assay Protocol Summary:
2500 cells/5uL in Opti-MEM medium containing 0.5% dialyzed FBS, 0.1 mM NEAA, 1 mM sodium pyruvate and 10 mM HEPES was dispensed into 1536-well black wall/clear bottom plates using a Multidrop dispenser and cells were cultured at 37 degrees Celsius overnight. Next day 23 nL of compounds dissolved in DMSO, positive controls or DMSO were delivered to each well using a pin tool. The plates were incubated at 37 degrees Celsius for 5 hours. 1 uL of LiveBLAzerTM B/G FRET substrate (Solution A+B+C+D) was added to each well using a Flying Reagent Dispenser. After incubated at room temperature for 2.5 hours the plates were measured on an EnVision plate reader at Excitation 405nm, Emission1=460nm and Emission 2=530nm. The %Activity was determined from the ratio of 460nm/530nm.
After the plates were read for Beta-Lactamase assay on Envision; 3 ul Cell Titer Glo (Promega) was added to measure the cytotoxicity and the plates were then incubated at RT in dark for 30 min. The luminescence was read on ViewLux (Perkin Elmer, Shelton, CT) using 6 sec exposure. ViewLux data was expressed as relative luminescence units.
For primary data analysis, raw plate reads for each titration point were first normalized relative to […] EGF control (100%) and DMSO only wells (basal, 0%).
For primary data analysis for viability assay, raw plate reads for each titration point were first normalized Tetra n-octyl ammonium bromide control (-100%) and DMSO (control, 100%).
In the case of `COC(=O)c1ccccc1`, the Potency entry is “inactive”. `Cc1cc2nc3c(=O)[nH]c(=O)nc-3n(C[C@H](O)[C@H](O)[C@H](O)CO)c2cc1C`: the Potency entry was “inactive”. In the case of `c1ccncc1` it was “inactive”. In the case of `C/C=C/C(=O)O` it was “inactive”; in that of `Cc1ncc[nH]1`, “inactive”.

`c1ccc2cc(Nc3ccc(Nc4ccc5ccccc5c4)cc3)ccc2c1`: the Potency entry is “inactive”. In the case of `CCOC(=O)C(C#N)=C(c1ccccc1)c1ccccc1` it was “inactive”; in that of `CN(C)C(=N)N=C(N)N`, “inactive”. The result for `Oc1ccc(O)cc1` reads “inactive”; that for `O=C(c1ccccc1)c1ccc(O)cc1O`, “inactive”; that for `Brc1cc(Oc2cc(Br)c(Br)c(Br)c2Br)c(Br)c(Br)c1Br`, 55.2 µM (active) and inactive. As to `CCC(C)(O)CCCC(C)C` (stereo not given), the Potency result is “inactive”. Take `Nc1ncn([C@@H]2O[C@H](CO)[C@@H](O)[C@H]2O)c(=O)n1`: the Potency entry was “inactive”. The result for `CN(C)CCN(Cc1cccs1)c1ccccn1` reads “inactive”; that for `CCCCOCCOCCOCCO`, “inactive”; that for `CC1=CCC(C(C)(C)O)CC1` (stereo not given), “inactive”. The result for `O=C(O)c1ccccc1Nc1cccc(C(F)(F)F)c1` reads “inactive”; that for `C=C(C)C1CC=C(C)CC1` (stereo not given), “inactive”. For `OC[C@H]1O[C@@H]2O[C@H]3[C@H](O)[C@@H](O)[C@@H](O[C@H]4[C@H](O)[C@@H](O)[C@@H](O[C@H]5[C@H](O)[C@@H](O)[C@@H](O[C@H]6[C@H](O)[C@@H](O)[C@@H](O[C@H]7[C@H](O)[C@@H](O)[C@@H](O[C@H]8[C@H](O)[C@@H](O)[C@@H](O[C@H]1[C@H](O)[C@H]2O)O[C@@H]8CO)O[C@@H]7CO)O[C@@H]6CO)O[C@@H]5CO)O[C@@H]4CO)O[C@@H]3CO`, the Potency entry was “inactive”.

In the case of `O=P(O)(O)O`, the Potency entry was “inactive”. The result for `O=C(c1ccc(OCCN2CCCCC2)cc1)c1c(-c2ccc(O)cc2)sc2cc(O)ccc12` reads “inactive”; that for `C=C(C)C(=O)OCCOC(=O)C(=C)C`, “inactive”; that for `Nc1ccc(Nc2ccccc2)cc1`, “inactive”.

Consider `Nc1ccccc1N`, for which the Potency entry was “inactive”.

As for `CC(C)OC(=O)C(C)(C)Oc1ccc(C(=O)c2ccc(Cl)cc2)cc1`, the Potency result is “inactive”. As for `Nc1ncnc2nc[nH]c12`, the Potency entry is “inactive”. Regarding `CN(C)CCC=C1c2ccccc2CCc2ccccc21`, the Potency result is “inactive”. The result for `c1ccc2c(c1)c1cccc3ccc4cccc2c4c31` reads “inactive”; that for `O=C(Nc1ccc(Cl)cc1)Nc1ccc(Cl)c(Cl)c1`, “inactive”. The result for `CC(C)=CCC/C(C)=C\CO` reads “inactive”; that for `CC(=O)c1ccccn1`, “inactive”. In the case of `CCCC(=O)O` it was “inactive”; in that of `CCC(C)c1ccccc1O` (stereo not given), “inactive”; in that of `CC(C(=O)O)c1cccc(C(=O)c2ccccc2)c1` (stereo not given), “inactive”. Regarding `O=C(/C=C/C=C/c1ccc2c(c1)OCO2)N1CCCCC1`, the Potency result is “inactive”. Take `CC(=O)Oc1ccccc1C(=O)Nc1ncc([N+](=O)[O-])s1`: the Potency result was “inactive”. As to `Cn1cnc([N+](=O)[O-])c1Sc1ncnc2nc[nH]c12`, the Potency entry was “inactive”. `CC(C)OB(OC(C)C)OC(C)C`: the Potency result was “inactive”. As to `Cc1c(OCC(F)(F)F)ccnc1CS(=O)c1nc2ccccc2[nH]1` (stereo not given), the Potency entry is “inactive”. In the case of `C=CC(C)(CCC=C(C)C)OC(C)=O` (stereo not given) it was “inactive”.

For the origin of these results see PubChem BioAssay (Tox21).
